Targets with a hit are over-represented here; the source holds about 8,800 in all. About 0.5% of all pairs of compound and target were hits.
compound: C=CC(=O)N1CCC[C@@H](n2nc(-c3ccc(Oc4ccccc4)cc3)c3c(N)ncnc32)C1 [ibrutinib]; assay: log2 fold change, soluble protein after heating vs DMSO (PISA); higher = thermal stabilisation; K562 lysate, 10 uM; active = over 0.2 and 3.5 SD of the protein, either way, in both replicates (recomputed)
In short: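 K562 pellets were dounce-homogenised in PBS pH 7.4 with 1 mM MgCl2, and the crude extract at 1 mg/mL protein was treated with 10 μM compound for 30 min. Aliquots were heated for 3 min across 48°C-58°C, pooled, and brought to 0.5% NP-40 at 4°C; soluble protein was the supernatant after 21,000xg for 90 min. Soluble protein was quantified by TMTpro 16plex LC-MS/MS with channel sums equalised, and reported as log2 fold change in thermal stability against DMSO controls, with values from duplicates.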

UniProt Q9P0K7, sequence (Q9P0K7 whole entry, looked up): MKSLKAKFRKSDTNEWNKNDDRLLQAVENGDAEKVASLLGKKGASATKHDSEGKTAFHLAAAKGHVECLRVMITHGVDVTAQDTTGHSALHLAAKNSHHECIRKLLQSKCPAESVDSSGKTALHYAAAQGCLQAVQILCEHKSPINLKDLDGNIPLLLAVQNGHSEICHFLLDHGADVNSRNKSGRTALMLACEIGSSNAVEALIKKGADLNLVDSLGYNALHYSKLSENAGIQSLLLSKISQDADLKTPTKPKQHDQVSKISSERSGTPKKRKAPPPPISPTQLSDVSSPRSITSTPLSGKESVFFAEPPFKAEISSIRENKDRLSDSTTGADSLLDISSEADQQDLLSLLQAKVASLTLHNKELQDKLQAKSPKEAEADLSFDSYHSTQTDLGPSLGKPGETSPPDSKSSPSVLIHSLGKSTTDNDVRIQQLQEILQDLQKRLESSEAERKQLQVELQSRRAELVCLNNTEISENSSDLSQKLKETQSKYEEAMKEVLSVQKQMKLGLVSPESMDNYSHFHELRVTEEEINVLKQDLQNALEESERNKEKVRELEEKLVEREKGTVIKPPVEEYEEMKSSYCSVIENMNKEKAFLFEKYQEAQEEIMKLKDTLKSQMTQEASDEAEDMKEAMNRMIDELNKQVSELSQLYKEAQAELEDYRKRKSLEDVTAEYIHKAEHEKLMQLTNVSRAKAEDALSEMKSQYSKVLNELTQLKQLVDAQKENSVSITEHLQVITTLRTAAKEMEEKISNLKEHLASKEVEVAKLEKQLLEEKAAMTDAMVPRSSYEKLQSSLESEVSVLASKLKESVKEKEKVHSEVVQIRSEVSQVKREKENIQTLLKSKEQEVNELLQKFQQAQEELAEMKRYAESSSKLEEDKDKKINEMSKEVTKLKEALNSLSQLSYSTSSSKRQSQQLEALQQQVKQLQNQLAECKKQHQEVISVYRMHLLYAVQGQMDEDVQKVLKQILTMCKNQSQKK
UniProt O75150, sequence (O75150 whole entry, looked up): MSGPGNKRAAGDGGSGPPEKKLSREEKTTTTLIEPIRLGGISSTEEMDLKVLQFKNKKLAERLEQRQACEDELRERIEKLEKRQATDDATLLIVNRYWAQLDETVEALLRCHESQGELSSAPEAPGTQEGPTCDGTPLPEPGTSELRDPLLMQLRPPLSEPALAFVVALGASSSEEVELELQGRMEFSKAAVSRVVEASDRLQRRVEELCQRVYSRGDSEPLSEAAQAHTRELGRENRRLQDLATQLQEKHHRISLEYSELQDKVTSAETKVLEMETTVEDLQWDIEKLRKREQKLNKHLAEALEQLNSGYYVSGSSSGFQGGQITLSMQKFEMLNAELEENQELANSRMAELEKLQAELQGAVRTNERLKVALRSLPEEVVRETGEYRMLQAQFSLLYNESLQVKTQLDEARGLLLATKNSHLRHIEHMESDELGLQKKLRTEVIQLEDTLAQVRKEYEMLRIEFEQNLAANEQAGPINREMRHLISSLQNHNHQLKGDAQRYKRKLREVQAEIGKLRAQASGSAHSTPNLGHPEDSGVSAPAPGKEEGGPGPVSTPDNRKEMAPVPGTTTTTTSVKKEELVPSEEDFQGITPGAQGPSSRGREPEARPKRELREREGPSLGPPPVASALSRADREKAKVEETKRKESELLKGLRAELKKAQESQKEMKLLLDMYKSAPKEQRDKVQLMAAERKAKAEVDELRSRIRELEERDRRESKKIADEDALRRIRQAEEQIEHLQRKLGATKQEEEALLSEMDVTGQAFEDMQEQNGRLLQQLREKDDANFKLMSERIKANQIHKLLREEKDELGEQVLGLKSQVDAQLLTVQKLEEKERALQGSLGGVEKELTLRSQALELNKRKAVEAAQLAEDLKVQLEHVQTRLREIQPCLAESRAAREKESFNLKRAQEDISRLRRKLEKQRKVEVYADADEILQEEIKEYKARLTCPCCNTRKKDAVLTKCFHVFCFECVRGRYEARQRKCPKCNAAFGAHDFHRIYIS
UniProt Q15283, sequence (Q15283 whole entry, looked up): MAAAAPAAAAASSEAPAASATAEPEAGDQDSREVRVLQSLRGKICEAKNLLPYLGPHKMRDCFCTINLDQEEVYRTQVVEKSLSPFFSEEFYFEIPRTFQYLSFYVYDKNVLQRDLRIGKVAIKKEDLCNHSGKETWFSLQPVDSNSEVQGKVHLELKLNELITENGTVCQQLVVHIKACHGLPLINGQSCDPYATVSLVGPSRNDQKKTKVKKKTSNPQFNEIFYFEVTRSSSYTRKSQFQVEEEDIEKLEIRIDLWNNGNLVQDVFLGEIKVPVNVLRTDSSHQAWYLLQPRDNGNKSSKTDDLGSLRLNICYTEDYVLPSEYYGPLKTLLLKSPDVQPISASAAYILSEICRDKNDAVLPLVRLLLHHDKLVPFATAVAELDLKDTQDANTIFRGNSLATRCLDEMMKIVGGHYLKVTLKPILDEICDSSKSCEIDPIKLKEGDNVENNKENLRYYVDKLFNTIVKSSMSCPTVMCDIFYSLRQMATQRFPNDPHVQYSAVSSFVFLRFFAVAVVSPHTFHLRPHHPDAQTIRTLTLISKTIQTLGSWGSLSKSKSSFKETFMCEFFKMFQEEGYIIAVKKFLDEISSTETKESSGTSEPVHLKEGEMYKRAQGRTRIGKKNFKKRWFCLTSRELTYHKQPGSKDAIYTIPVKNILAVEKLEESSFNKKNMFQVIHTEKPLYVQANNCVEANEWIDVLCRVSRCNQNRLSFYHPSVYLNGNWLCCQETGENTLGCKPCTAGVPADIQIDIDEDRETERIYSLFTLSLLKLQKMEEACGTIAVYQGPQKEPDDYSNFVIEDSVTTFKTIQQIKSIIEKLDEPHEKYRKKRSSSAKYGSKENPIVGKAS
UniProt Q9H1K0, sequence (Q9H1K0 whole entry, looked up): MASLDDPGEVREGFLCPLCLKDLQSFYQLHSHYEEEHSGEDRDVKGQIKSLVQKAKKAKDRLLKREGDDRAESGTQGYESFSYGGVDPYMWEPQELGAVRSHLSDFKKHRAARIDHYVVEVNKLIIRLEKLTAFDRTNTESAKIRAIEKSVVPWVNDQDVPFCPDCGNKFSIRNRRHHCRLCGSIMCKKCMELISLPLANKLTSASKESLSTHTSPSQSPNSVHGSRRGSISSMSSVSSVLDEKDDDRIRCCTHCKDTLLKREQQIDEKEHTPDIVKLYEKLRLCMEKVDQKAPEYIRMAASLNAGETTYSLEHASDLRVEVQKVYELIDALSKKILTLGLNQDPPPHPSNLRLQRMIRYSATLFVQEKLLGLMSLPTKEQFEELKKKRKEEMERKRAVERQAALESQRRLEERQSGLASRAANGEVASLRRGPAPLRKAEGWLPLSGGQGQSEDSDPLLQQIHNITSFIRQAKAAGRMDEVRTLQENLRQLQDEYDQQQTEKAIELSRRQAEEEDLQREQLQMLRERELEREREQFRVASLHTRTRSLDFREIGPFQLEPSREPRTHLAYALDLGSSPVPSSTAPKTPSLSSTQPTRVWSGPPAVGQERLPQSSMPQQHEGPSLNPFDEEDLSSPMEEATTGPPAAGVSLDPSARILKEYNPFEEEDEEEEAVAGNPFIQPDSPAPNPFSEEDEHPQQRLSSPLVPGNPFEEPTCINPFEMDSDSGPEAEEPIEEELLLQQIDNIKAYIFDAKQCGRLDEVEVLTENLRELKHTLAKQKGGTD
UniProt O14730, sequence (O14730 whole entry, looked up): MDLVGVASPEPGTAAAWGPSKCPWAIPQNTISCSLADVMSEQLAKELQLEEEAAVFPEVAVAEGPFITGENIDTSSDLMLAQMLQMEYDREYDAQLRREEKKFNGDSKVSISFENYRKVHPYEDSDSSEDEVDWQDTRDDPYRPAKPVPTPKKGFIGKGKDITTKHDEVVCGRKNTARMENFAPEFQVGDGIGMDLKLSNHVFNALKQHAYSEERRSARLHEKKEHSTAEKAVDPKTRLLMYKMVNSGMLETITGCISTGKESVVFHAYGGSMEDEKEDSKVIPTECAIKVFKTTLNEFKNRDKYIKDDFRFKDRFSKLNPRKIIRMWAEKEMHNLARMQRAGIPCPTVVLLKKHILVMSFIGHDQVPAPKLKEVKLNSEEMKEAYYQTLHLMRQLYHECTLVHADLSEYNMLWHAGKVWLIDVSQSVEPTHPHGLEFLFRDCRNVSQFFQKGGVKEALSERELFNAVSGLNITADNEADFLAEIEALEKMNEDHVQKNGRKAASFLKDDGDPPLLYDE
UniProt Q96EE3, sequence (Q96EE3 whole entry, looked up): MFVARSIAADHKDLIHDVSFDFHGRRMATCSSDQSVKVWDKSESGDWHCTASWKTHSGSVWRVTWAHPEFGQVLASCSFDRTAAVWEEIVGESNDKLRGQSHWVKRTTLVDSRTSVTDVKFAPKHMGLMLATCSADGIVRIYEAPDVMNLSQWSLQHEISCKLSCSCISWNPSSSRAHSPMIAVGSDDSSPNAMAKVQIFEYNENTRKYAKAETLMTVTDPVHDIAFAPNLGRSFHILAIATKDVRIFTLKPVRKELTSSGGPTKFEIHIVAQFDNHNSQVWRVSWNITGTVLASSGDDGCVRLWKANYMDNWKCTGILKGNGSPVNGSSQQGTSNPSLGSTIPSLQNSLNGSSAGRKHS
UniProt Q9BTD8, sequence (Q9BTD8 whole entry, looked up): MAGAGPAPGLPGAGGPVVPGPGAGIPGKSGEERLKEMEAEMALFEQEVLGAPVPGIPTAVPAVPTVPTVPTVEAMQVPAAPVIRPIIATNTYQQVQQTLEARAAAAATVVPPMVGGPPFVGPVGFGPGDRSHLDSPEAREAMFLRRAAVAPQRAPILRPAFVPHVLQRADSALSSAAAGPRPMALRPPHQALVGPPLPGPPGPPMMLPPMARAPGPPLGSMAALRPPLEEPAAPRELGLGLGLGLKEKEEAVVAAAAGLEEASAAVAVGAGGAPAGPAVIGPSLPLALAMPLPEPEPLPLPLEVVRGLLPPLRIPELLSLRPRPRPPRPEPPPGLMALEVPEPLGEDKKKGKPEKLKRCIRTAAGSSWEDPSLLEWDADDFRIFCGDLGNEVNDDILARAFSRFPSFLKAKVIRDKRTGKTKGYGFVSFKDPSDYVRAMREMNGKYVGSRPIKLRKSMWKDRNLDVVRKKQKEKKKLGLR

log2 fold change, inactive:
SEC62 (UniProt Q99442) 0.002
RPL28 (UniProt P46779) -0.026
SBF1 isoform 4 (UniProt O95248) 0.086
SEC16A isoform 5 (UniProt O15027) 0.035
SEH1L isoform 1 (UniProt Q96EE3) 0.013
RDH14 (UniProt Q9HBH5) 0.017
RFC3 (UniProt P40938) 0.024
RAB1B (UniProt Q9H0U4) -0.011
RRAGA (UniProt Q7L523) -0.114
RAB3IL1 (UniProt E9PK89) 0.066
RBM42 (UniProt Q9BTD8) 0.071
RBSN (UniProt Q9H1K0) 0.018
RAC2 (UniProt P15153) 0.094
RSU1 (UniProt Q15404) 0
RPL37A (UniProt P61513) -0.005
QRSL1 (UniProt Q9H0R6) -0.171
RBBP8 isoform 2 (UniProt Q99708) -0.204
RASA2 (UniProt Q15283) 0.034
RIOK3 (UniProt O14730) -0.021
RMC1 (UniProt Q96DM3) -0.004
RPS6KB1 (UniProt P23443) 0.024
RCAN1 (UniProt P53805) -0.019
RNF40 (UniProt O75150) 0.048
RNPS1 (UniProt Q15287) 0.04
RAI14 isoform 2 (UniProt Q9P0K7) -0.019
SDHA (UniProt P31040) -0.015
SCCPDH (UniProt Q8NBX0) 0.155
RPS6KA1 (UniProt Q15418) 0.047
RBM22 (UniProt Q9NW64) 0.01
RPS26P11 (UniProt Q5JNZ5) -0.037
RTN4IP1 (UniProt Q8WWV3) 0.073
ROCK1 (UniProt Q13464) -0.002
RPL8 (UniProt P62917) 0.031
RPL36AL (UniProt Q969Q0) -0.038
